Test results published in PubChem BioAssay (EPA / NIEHS).
Records with an inconclusive call do not appear. Activity calls are given as the source filed them. The calls were made as follows: active = hit-call score of the fitted dose curve at least 0.9, where 1 is the maximum; inconclusive = response in the unintended direction; inactive = score below 0.9.

Each compound was assayed against human Retinoic Acid Receptor gamma (RARg), RARG (gene 5916) (UniProt P13631) (assay: ATG_RARg_TRANS: Attagene TRANS-FACTORIAL HepG2 Assay for human Retinoic Acid Receptor gamma (RARg) (AID 2283009);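 as to AC50: AC50 is for reporter induction above DMSO meaning RARg activation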).
human Retinoic Acid Receptor gamma (RARg), RARG (gene 5916), sequence (P13631 whole entry, looked up, the tested form may be a part): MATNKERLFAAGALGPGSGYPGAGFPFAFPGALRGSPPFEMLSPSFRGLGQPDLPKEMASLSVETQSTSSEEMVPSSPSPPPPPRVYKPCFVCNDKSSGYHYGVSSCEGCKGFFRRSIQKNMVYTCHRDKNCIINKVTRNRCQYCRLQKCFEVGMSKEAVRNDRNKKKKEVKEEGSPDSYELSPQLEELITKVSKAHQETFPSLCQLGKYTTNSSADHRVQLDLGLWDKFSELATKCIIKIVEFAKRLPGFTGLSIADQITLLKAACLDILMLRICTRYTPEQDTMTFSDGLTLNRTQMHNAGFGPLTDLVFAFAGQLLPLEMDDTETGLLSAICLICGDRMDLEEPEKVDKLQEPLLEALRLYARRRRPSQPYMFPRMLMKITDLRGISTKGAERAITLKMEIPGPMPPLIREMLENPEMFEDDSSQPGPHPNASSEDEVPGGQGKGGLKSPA
How it was run: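 HepG2, RARg-GAL4 TRANS system, 24 h exposure; reporter mRNA by RT-PCR + CE fluorescence; increase over DMSO.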
In the case of `OC(Cc1ccccc1Cl)(Cn1cncn1)C1(Cl)CC1` (stereo not given), the outcome was “inactive”.
In the case of `Cc1cc(Cl)ccc1OC(C)C(=O)O` (stereo not given), the outcome was “inactive”.
For `O=C(Cc1ccccc1)OCCc1ccccc1`, the outcome was “inactive”.
In the case of `C[C@]12CC[C@@H](O)C[C@@H]1CC[C@@H]1[C@@H]2CC[C@]2(C)C(=O)CC[C@@H]12`, the outcome was “inactive”.
`NC(=O)CCl` was tested, and the outcome was “inactive”.
With `C#CCOC(=O)/C=C(C)/C=C/CC(C)CCCC(C)C` (stereo not given) the outcome was “inactive”.
With `CCCCCCCCCCCCN(C)C` the outcome was “inactive”.
For `CC(C=O)Cc1ccc2c(c1)OCO2` (stereo not given), the outcome was “inactive”.
`Nc1c(Oc2ccccc2)cc(O)c2c1C(=O)c1ccccc1C2=O` was tested, and the outcome was “inactive”.
With `CC(C)(C)c1cc([N+](=O)[O-])cc(C(C)(C)C)c1O` the outcome was “inactive”.
In the case of `Cc1ccc2nc3sc(=O)sc3nc2c1`, the AC50 was 17.7 µM (active).
With `OCCCCO` the outcome was “inactive”.
For `COCC(=O)N(c1c(C)cccc1C)[C@H](C)C(=O)OC`, the outcome was “inactive”.

Each compound was assayed against human RAR-related Orphan Receptor beta (RORb), RORB (gene 6096) (UniProt Q92753) (assay: ATG_RORb_TRANS: Attagene TRANS-FACTORIAL HepG2 Assay for human RAR-related Orphan Receptor beta (RORb) (AID 2283010)).
human RAR-related Orphan Receptor beta (RORb), RORB (gene 6096), sequence (Q92753 whole entry, looked up, the tested form may be a part): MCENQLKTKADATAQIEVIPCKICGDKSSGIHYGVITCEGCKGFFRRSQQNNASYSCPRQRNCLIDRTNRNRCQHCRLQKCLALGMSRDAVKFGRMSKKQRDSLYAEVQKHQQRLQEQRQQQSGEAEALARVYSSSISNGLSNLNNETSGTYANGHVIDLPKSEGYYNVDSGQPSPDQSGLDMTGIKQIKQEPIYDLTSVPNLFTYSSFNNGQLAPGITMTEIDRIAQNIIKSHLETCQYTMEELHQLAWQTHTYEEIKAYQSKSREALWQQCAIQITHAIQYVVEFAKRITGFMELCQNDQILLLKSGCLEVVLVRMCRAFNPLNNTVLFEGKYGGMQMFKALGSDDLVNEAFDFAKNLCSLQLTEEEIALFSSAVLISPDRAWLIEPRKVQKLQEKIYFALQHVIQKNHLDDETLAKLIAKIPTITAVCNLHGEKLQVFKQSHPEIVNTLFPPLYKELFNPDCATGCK
How it was run: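 In this TRANS-format test, human HepG2 cells express chimeric NR-Gal4 fusion proteins driving GAL4-UAS reporters. After 24 h dosing, reporter transcripts are measured by fluorescent RT-PCR/capillary electrophoresis, with DMSO as negative control.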
In the case of `Cc1cc(Cl)ccc1OC(C)C(=O)O` (stereo not given), the outcome was “inactive”.
`CCOP(=S)(OCC)OP(=S)(OCC)OCC` was tested, and the outcome was “inactive”.
In the case of `C[C@]12CC[C@@H](O)C[C@@H]1CC[C@@H]1[C@@H]2CC[C@]2(C)C(=O)CC[C@@H]12`, the outcome was “inactive”.
In the case of `NC(=O)CCl`, the outcome was “inactive”.
`O=c1oc2ccccc2c(O)c1C(CC(O)c1ccc(-c2ccc(Br)cc2)cc1)c1ccccc1` (stereo not given) was tested, and the outcome was “inactive”.
For `C#CCOC(=O)/C=C(C)/C=C/CC(C)CCCC(C)C` (stereo not given), the outcome was “inactive”.
In the case of `CCOC(=O)CC(=O)CCl`, the outcome was “inactive”.
For `O=C1C=CC(=O)c2ccccc21`, the outcome was “inactive”.
With `Nc1c(Oc2ccccc2)cc(O)c2c1C(=O)c1ccccc1C2=O` the outcome was “inactive”.
For `Cc1ccc2nc3sc(=O)sc3nc2c1`, the outcome was “inactive”.
With `c1ccc(-c2cccc(-c3ccccc3)c2)cc1` the outcome was “inactive”.
For `CCC(C)(C#N)N=NC(C)(C#N)CC` (stereo not given), the outcome was “inactive”.
In the case of `CCN(CC)C(=O)C(Cl)=C(C)OP(=O)(OC)OC`, the outcome was “inactive”.
With `OCCCCO` the outcome was “inactive”.

These compounds were tested against human RAR-related Orphan Receptor gamma (RORg), RORC (gene 6097) (UniProt P51449) (assay: ATG_RORg_TRANS: Attagene TRANS-FACTORIAL HepG2 Assay for human RAR-related Orphan Receptor gamma (RORg) (AID 2283011)).
human RAR-related Orphan Receptor gamma (RORg), RORC (gene 6097), sequence (P51449 whole entry, looked up, the tested form may be a part): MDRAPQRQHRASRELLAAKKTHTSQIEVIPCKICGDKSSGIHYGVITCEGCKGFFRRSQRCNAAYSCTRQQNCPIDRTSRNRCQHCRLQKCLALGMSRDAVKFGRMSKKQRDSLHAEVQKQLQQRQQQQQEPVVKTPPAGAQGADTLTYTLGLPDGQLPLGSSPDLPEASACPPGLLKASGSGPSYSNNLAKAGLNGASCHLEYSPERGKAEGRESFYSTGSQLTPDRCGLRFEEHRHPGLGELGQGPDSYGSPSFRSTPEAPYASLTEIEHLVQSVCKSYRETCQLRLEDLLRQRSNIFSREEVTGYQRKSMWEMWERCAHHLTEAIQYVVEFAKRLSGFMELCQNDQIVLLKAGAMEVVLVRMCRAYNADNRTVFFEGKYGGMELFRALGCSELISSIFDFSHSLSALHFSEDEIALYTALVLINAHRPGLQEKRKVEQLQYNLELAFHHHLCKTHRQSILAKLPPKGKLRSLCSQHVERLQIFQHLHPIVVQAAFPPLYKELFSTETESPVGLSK
How it was run: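 First, HepG2 liver cells were transfected with GAL4-UAS-driven reporter constructs and the RORg-Gal4 fusion. Next, they were treated with chemical for 24 h. Finally, reporter mRNA was quantified by RT-PCR and capillary electrophoresis, with upward activity fitted against DMSO.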
For `Cc1cc(Cl)ccc1OC(C)C(=O)O` (stereo not given), the outcome was “inactive”.
`O=C(Cc1ccccc1)OCCc1ccccc1` was tested, and the outcome was “inactive”.
For `C[C@]12CC[C@@H](O)C[C@@H]1CC[C@@H]1[C@@H]2CC[C@]2(C)C(=O)CC[C@@H]12`, the outcome was “inactive”.
In the case of `NC(=O)CCl`, the outcome was “inactive”.
`C#CCOC(=O)/C=C(C)/C=C/CC(C)CCCC(C)C` (stereo not given) was tested, and the outcome was “inactive”.
`CC(C)(COCC1CO1)COCC1CO1` (stereo not given) was tested, and the outcome was “inactive”.
`CC(C=O)Cc1ccc2c(c1)OCO2` (stereo not given) was tested, and the outcome was “inactive”.
`Nc1c(Oc2ccccc2)cc(O)c2c1C(=O)c1ccccc1C2=O` was tested, and the outcome was “inactive”.
`Oc1c(Cl)cc(Cl)cc1Cl` was tested, and the outcome was “inactive”.
With `CC1(C)[C@H](C(=O)O[C@H](C#N)c2cccc(Oc3ccccc3)c2)[C@@H]1/C=C(\Cl)C(F)(F)F` the outcome was “inactive”.
`CCC(C)(C#N)N=NC(C)(C#N)CC` (stereo not given) was tested, and the outcome was “inactive”.
With `CCN(CC)C(=O)C(Cl)=C(C)OP(=O)(OC)OC` the outcome was “inactive”.
With `CCCCOC(=O)COC(=O)c1ccccc1C(=O)OCCCC` the outcome was “inactive”.
